Assay results taken from the supplement of paper PMC10849652.
The full data set covers some 7,900 targets. This sample favours those with a hit. About 0.6% of all pairs of compound and target were hits. A number with no mark means an inactive call.

Columns and labels:
Assay in all cases: log2 fold change, soluble protein after heating vs DMSO (PISA); higher = thermal stabilisation; K562 cells, 10 uM, 30 min; active = over 0.2 and 3.5 SD of the protein, either way, in both replicates (recomputed)
[1] = compound: COC1=CC=C(C=C1)CN2C=CC3=C2C=C(C=C3)C(=O)NO
How it was run: (§1)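 K562 cells at 2×10^6 cells/mL were treated with 10 μM compound for 30 min. Aliquots were heated for 3 min across 48°C-58°C, pooled, and extracted in PBS with 0.5% NP-40 at 4°C; soluble protein was the supernatant after 21,000xg for 90 min. Soluble protein was quantified by TMTpro 16plex LC-MS/MS with channel sums equalised, and reported as log2 fold change in thermal stability against DMSO controls, with values from duplicates.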

[2] = compound: CON(C)C(=O)N1N=C(c2cc(F)ccc2F)S[C@@]1(CCCN)c1ccccc1 [filanesib]
How it was run: as §1

[3] = compound: CO[C@H]1C[C@@H]2CC[C@@H](C)[C@@](O)(O2)C(=O)C(=O)N2CCCC[C@H]2C(=O)O[C@H]([C@H](C)C[C@@H]2CC[C@H](n3cnnn3)[C@H](OC)C2)CC(=O)[C@H](C)/C=C(\C)[C@@H](O)[C@@H](OC)C(=O)[C@H](C)C[C@H](C)/C=C/C=C/C=C/1C [zotarolimus]
How it was run: as §1

[4] = compound: COc1cc(C(=O)O)ccc1NC(=O)[C@@H]1N[C@@H](CC(C)(C)C)[C@](C#N)(c2ccc(Cl)cc2F)[C@H]1c1cccc(Cl)c1F [idasanutlin]
How it was run: as §1

[5] = compound: COc1cc(Nc2ncc3c(n2)-c2ccc(Cl)cc2C(c2c(F)cccc2OC)=NC3)ccc1C(=O)O [alisertib]
How it was run: as §1

[6] = compound: COc1cc2nc(-c3cc(F)ccc3O)nc(N[C@@H]3CNC[C@H]3C(C)(C)O)c2cc1OC
How it was run: as §1

[7] = compound: COc1cc2ncnc(Nc3ccc(F)c(Cl)c3)c2cc1OCCCN1CCOCC1 [gefitinib]
How it was run: as §1

[8] = compound: COc1cccc2cc(-c3nc([C@H]4CC[C@H](C(=O)O)CC4)n4ncnc(N)c34)[nH]c12
How it was run: as §1

[9] = compound: CS(=O)(=O)CCNCc1ccc(-c2ccc3ncnc(Nc4ccc(OCc5cccc(F)c5)c(Cl)c4)c3c2)o1 [lapatinib]
How it was run: as §1

[10] = compound: CS(=O)(=O)N1CCN(Cc2cc3nc(-c4cccc5[nH]ncc45)nc(N4CCOCC4)c3s2)CC1 [pictilisib]
How it was run: as §1

[11] = compound: CS(=O)(=O)c1ccc(-c2cnc(N)c(C(=O)Nc3ccccc3)n2)cc1
How it was run: as §1

[12] = compound: C[C@@H](Oc1cc(-c2cnn(C3CCNCC3)c2)cnc1N)c1c(Cl)ccc(F)c1Cl [crizotinib]
How it was run: as §1

[13] = compound: C[C@@H]1COCCN1C2=NC(=NC(=C2)C3(CC3)S(=O)(=O)C)C4=C5C=CNC5=CC=C4
How it was run: as §1

[14] = compound: C[C@H](C1=CC=C(C=C1)C(=O)NC2=C3C=CNC3=NC=C2)N
How it was run: as §1

[15] = compound: C[C@H](Nc1ncnc2nc[nH]c12)c1cc2cccc(Cl)c2c(=O)n1-c1ccccc1 [duvelisib]
How it was run: as §1

[16] = compound: Cc1cc(Nc2cc(CN3CCOCC3)c3nc(C)c(Cc4ccc(Cl)cc4F)n3n2)n[nH]1 [gandotinib]
How it was run: as §1

[17] = compound: Cc1cc(Nc2cc(N3CCN(C)CC3)nc(Sc3ccc(NC(=O)C4CC4)cc3)n2)n[nH]1 [tozasertib]
How it was run: as §1

[18] = compound: Cc1cc(SCc2sc(-c3ccc(C(F)(F)F)cc3)nc2C)ccc1OCC(=O)O
How it was run: as §1

[19] = compound: Cc1ccc(-n2nc(C(C)(C)C)cc2NC(=O)Nc2ccc(OCCN3CCOCC3)c3ccccc23)cc1 [doramapimod]
How it was run: as §1

[20] = compound: Cc1ccc(C(=O)N(CCCN)[C@@H](c2nc3cc(Cl)ccc3c(=O)n2Cc2ccccc2)C(C)C)cc1 [ispinesib]
How it was run: as §1

Chain of UniProt Q9NVI1 (Q9NVI1 whole entry, looked up): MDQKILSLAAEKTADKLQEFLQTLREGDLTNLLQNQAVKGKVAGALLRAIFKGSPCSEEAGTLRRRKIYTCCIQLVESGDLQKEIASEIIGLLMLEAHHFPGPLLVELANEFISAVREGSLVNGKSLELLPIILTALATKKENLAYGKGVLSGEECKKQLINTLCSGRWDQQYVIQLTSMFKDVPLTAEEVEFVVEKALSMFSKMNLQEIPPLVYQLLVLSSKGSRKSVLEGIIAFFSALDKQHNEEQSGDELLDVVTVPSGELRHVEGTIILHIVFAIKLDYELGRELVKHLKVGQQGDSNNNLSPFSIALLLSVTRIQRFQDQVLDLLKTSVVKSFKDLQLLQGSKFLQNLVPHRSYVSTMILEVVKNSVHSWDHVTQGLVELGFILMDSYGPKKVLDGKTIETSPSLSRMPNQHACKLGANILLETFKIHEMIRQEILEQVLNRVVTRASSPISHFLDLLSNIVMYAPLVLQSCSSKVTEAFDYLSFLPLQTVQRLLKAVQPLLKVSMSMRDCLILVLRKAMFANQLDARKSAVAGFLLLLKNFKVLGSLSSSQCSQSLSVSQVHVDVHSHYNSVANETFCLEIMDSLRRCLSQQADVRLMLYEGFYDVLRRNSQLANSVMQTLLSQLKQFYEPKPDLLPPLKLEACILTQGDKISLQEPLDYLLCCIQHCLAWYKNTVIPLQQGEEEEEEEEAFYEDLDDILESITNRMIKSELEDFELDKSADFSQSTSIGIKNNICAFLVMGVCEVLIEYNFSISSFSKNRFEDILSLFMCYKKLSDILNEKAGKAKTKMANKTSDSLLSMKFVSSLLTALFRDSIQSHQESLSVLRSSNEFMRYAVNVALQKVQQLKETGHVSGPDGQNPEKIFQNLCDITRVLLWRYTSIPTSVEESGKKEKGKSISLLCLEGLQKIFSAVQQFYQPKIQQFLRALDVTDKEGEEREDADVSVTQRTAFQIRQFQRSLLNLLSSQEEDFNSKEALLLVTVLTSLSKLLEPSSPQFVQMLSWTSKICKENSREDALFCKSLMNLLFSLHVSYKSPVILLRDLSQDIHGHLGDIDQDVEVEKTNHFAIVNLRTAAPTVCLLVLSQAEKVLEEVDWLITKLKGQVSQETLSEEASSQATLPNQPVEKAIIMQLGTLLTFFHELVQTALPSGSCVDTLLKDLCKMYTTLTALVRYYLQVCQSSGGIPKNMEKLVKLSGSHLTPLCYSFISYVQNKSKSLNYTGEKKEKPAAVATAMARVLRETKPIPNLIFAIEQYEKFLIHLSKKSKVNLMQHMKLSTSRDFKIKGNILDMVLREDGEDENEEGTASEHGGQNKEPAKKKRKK
Chain of UniProt Q6P3S6 (Q6P3S6 whole entry, looked up): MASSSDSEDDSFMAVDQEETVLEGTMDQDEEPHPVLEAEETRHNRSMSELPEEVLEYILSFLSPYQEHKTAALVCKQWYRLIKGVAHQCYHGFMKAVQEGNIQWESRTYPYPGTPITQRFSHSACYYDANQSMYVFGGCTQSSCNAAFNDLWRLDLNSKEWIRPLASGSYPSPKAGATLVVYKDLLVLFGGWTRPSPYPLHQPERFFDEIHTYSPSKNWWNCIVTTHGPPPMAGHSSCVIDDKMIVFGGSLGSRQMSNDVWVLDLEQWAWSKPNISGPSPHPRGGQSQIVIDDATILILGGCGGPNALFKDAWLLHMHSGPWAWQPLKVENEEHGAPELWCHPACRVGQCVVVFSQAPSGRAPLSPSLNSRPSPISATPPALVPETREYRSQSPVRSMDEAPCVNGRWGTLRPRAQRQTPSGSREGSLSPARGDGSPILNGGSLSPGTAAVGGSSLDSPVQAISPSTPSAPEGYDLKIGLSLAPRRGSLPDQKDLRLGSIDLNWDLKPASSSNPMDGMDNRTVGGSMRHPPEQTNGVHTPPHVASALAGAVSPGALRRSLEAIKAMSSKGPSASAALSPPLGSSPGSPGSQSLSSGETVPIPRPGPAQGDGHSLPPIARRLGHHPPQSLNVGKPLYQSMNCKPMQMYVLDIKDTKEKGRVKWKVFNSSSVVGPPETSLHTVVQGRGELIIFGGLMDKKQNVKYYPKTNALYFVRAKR
Chain of UniProt Q8N9F7 (Q8N9F7 whole entry, looked up): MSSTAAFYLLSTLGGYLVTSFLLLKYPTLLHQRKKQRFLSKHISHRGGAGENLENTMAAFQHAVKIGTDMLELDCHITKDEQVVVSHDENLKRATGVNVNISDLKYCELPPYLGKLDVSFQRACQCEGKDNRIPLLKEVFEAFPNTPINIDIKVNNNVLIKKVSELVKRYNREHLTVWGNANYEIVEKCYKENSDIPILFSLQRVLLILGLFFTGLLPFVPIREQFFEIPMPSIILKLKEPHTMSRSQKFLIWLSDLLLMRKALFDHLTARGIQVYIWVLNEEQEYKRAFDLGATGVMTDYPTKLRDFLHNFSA
Chain of UniProt Q96JB3 (Q96JB3 whole entry, looked up): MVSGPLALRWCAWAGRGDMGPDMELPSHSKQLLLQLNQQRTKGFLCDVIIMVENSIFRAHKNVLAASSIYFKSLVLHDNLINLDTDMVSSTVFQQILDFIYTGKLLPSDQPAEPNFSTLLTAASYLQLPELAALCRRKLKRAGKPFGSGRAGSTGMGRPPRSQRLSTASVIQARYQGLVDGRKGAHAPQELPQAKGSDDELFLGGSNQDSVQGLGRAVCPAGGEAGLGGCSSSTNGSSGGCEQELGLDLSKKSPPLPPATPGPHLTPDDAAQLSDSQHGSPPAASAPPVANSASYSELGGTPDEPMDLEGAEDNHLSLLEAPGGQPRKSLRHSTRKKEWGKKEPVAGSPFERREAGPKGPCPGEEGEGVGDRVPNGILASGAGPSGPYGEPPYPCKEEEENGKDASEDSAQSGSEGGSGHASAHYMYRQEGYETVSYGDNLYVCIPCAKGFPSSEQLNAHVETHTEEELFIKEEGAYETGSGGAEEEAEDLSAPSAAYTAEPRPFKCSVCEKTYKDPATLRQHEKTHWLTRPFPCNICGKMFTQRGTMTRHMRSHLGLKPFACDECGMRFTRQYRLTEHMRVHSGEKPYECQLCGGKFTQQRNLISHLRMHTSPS
Chain of UniProt Q7Z4V5 (Q7Z4V5 whole entry, looked up): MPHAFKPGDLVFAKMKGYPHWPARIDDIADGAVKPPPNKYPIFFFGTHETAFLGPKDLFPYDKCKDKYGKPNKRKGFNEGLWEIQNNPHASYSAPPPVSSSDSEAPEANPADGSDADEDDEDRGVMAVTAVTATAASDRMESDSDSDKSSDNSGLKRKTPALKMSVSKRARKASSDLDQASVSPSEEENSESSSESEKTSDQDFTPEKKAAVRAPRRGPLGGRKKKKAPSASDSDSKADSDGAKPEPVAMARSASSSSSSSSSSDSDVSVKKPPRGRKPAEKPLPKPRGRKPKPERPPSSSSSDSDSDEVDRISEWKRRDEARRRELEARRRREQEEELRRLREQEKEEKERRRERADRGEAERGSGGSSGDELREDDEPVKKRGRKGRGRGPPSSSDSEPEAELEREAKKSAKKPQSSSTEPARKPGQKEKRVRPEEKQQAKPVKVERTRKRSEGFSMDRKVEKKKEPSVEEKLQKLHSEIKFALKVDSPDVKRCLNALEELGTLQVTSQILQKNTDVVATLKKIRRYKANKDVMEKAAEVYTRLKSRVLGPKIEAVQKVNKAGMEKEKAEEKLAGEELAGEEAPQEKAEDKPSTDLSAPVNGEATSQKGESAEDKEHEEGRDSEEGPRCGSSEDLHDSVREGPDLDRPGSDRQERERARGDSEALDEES
Chain of UniProt Q92522 (Q92522 whole entry, looked up): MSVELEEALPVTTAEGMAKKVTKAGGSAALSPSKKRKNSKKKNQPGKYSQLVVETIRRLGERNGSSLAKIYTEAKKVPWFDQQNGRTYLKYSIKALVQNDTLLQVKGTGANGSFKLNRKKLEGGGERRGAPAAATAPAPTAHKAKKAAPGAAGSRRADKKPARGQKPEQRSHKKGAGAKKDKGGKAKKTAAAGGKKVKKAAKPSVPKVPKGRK
Chain of UniProt Q03013 (Q03013 whole entry, looked up): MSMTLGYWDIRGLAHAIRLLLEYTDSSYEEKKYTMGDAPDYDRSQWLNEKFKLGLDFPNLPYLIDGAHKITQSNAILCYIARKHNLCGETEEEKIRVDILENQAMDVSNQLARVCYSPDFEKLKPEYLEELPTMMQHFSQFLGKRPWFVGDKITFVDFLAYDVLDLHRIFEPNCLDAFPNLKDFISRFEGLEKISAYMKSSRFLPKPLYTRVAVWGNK
Chain of UniProt P31943 (P31943 whole entry, looked up): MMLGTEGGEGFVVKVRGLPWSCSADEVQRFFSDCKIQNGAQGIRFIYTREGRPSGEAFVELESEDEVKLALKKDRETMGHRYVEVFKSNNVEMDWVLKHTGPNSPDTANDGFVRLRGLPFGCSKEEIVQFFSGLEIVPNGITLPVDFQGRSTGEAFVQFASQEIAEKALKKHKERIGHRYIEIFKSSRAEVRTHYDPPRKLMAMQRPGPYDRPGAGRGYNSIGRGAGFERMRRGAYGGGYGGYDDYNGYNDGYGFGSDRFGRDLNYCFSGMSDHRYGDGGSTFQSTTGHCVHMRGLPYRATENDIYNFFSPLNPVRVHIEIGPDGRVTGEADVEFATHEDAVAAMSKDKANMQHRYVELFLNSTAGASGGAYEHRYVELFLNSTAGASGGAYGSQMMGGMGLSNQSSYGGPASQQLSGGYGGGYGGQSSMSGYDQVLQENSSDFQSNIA
Chain of UniProt O00165 (O00165 whole entry, looked up): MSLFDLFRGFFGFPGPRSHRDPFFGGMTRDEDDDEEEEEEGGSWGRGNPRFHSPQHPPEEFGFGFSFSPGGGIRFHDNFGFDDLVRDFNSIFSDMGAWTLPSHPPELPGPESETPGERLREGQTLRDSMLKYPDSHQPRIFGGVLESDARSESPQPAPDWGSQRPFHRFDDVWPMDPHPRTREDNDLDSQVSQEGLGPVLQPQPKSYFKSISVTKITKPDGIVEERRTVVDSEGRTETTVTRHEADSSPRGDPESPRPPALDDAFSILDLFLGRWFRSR

Target | log2 fold change [1] | log2 fold change [2] | log2 fold change [3] | log2 fold change [4] | log2 fold change [5] | log2 fold change [6] | log2 fold change [7] | log2 fold change [8] | log2 fold change [9] | log2 fold change [10] | log2 fold change [11] | log2 fold change [12] | log2 fold change [13] | log2 fold change [14] | log2 fold change [15] | log2 fold change [16] | log2 fold change [17] | log2 fold change [18] | log2 fold change [19] | log2 fold change [20]
HNRNPH1 (UniProt P31943) | 0.069 | 0 | 0.091 | 0.048 | 0.028 | -0.192 | -0.015 | 0.068 | 0.046 | -0.135 | 0.027 | -0.171 | -0.012 | 0.02 | -0.026 | -0.017 | -0.01 | 0.126 | -0.012 | -0.068
HDGFL2 (UniProt Q7Z4V5) | 0.032 | 0.056 | -0.025 | 0.012 | -0.051 | -0.013 | 0.025 | 0.04 | -0.019 | -0.004 | 0.086 | -0.007 | -0.052 | -0.04 | -0.047 | 0.005 | -0.004 | -0.061 | -0.045 | 0.019
GDPD1 (UniProt Q8N9F7) | 0.353 (active) | 0.056 | 0.13 | 0.156 | -0.068 | 0.208 | 0.067 | 0.021 | 0.04 | 0.085 | 0.086 | 0.035 | 0.074 | -0.057 | 0.023 | 0.012 | 0.043 | -0.033 | 0.078 | 0.353 (active)
FBXO42 (UniProt Q6P3S6) | -0.037 | 0.011 | 0.025 | 0.009 | 0.047 | -0.054 | 0.036 | 0.07 | 0.063 | -0.088 | 0.077 | 0.4 (active) | 0.127 | -0.064 | 0.076 | -0.022 | 0.105 | 0.063 | 0.01 | -0.015
FBXO6 (UniProt Q9NRD1) | -0.016 | 0.008 | 0.044 | -0.17 | -0.043 | 0.022 | 0.059 | 0.038 | 0.026 | -0.091 | 0.035 | 0.475 (active) | 0.052 | -0.082 | 0.04 | 0.088 | 0.036 | 0.036 | -0.049 | 0.39 (active)
HAX1 (UniProt O00165) | -0.056 | 0.017 | 0.004 | 0.04 | -0.007 | -0.311 | -0.041 | -0.014 | -0.015 | -0.145 | 0.02 | -0.235 | -0.043 | 0.16 | -0.062 | -0.174 | -0.071 | 0.014 | 0.035 | -0.59 (active)
FDPS (UniProt P14324) | 0.048 | -0.246 | 0.019 | -0.063 | 0.066 | 0.118 | -0.047 | 0.009 | -0.018 | -0.076 | 0.07 | -0.768 (active) | 0.073 | 0.117 | 0.059 | -0.091 | -0.193 | 0.222 | 0.004 | -0.493 (active)
HNRNPC isoform 2 (UniProt P07910) | 0.009 | 0.39 | -0.024 | 0.796 | -0.052 | -0.041 | 0.002 | -0.065 | -0.026 | 0.065 | -0.176 | -0.061 | -0.239 | 0.532 | -0.076 | 0.197 | 0.05 | 0.125 | 0.088 | -0.35
FANCI (UniProt Q9NVI1) | 0.004 | -0.189 | -0.01 | -0.014 | -0.015 | -0.113 | -0.034 | 0.033 | 0.001 | 0 | -0.074 | -0.138 | 0.139 | 0 | 0.031 | -0.14 | 0.029 | 0.038 | -0.021 | -0.071
GSTM4 (UniProt Q03013) | 0.027 | 0.103 | 0.084 | 0.031 | 0.061 | 0.084 | -0.056 | 0.068 | 0.031 | 0.022 | -0.181 | -0.006 | 0.004 | 0.054 | 0.101 | -0.028 | -0.068 | 0.035 | -0.037 | -0.012
HIC2 (UniProt Q96JB3) | -0.067 | 0.226 | -0.012 | 0.238 | -0.057 | -0.386 | -0.073 | -0.066 | 0.207 | -0.052 | -0.037 | 0.067 | -0.079 | 0.043 | -0.103 | 0.088 | 0.121 | 0.011 | 0.121 | -0.061
H1FX (UniProt Q92522) | -0.116 | 0.112 | 0.049 | 0.161 | -0.147 | 0.033 | -0.044 | -0.24 | 0.133 | -0.134 | -0.175 | 0.091 | -0.524 | 0.432 | -0.143 | 0.13 | 0.029 | 0.021 | 0.188 | -0.016
